Positions count from the first letter of the chain named.
Legend:
Assay in all cases: yeast three-hybrid, YBZ-1, SC-Leu-His + 0.5 mM 3-AT, 4 days
Details in all cases: tags: N-Gal4 AD-HA kept; label: inside an RPR1-promoter hybrid RNA with tandem MS2 sites; ssRNA
PUM1 PUF domain R3-TFP = PUM1 PUF domain R3-TFP (Homo sapiens, UniProt Q14671 828-1176, C935T;R936F;Q939P)
Summary of the method: (§1)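 Repeat regions from input (SC-Leu) and selection (SC-Leu-His + 0.5 mM 3-AT) plates were PCR-amplified and Illumina-sequenced after four days of growth. The cells were strain YBZ-1 with a LexA–MS2 coat fusion and a HIS3 reporter, co-expressing Pumilio-1 PUF domain libraries and matching RNA elements from a centromeric plasmid. The interaction score is the log change in variant frequency from input to selection, taken in log2 with a pseudocount of 1 for absent variants.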

PUM1 PUF domain R6-GHR = target: T1, PUM1 PUF domain R6-GHR (Homo sapiens, UniProt Q14671 828-1176, N1043G;Y1044H;Q1047R)
T1 sequence: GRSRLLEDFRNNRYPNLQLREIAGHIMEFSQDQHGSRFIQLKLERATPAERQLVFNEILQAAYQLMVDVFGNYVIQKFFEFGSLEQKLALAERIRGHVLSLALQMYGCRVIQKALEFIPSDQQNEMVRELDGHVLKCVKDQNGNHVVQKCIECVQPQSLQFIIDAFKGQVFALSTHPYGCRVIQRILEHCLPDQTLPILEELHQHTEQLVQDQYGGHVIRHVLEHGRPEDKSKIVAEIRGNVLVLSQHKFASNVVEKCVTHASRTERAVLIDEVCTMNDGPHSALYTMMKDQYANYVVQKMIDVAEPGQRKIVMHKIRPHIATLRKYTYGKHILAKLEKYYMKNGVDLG
Summary of the method: as §1

PUM1 PUF domain R8-RRK = PUM1 PUF domain R8-RRK (Homo sapiens, UniProt Q14671 828-1176, N1122R;Y1123R;Q1126K)
Summary of the method: as §1

PUM1 PUF domain R4-GPA = PUM1 PUF domain R4-GPA (Homo sapiens, UniProt Q14671 828-1176, N971G;H972P;Q975A)
Summary of the method: as §1

PUM1 PUF domain R4-PYG = PUM1 PUF domain R4-PYG (Homo sapiens, UniProt Q14671 828-1176, N971P;H972Y;Q975G)
Summary of the method: as §1

PUM1 PUF domain R4-CMG = PUM1 PUF domain R4-CMG (Homo sapiens, UniProt Q14671 828-1176, N971C;H972M;Q975G)
Summary of the method: as §1

PUM1 PUF domain R4-SMC = PUM1 PUF domain R4-SMC (Homo sapiens, UniProt Q14671 828-1176, N971S;H972M;Q975C)
Summary of the method: as §1

PUM1 PUF domain R5-RFP = PUM1 PUF domain R5-RFP (Homo sapiens, UniProt Q14671 828-1176, C1007R;R1008F;Q1011P)
Summary of the method: as §1

PUM1 PUF domain R8-PYG = PUM1 PUF domain R8-PYG (Homo sapiens, UniProt Q14671 828-1176, N1122P;Q1126G)
Summary of the method: as §1

PUM1 PUF domain R3-LFC = PUM1 PUF domain R3-LFC (Homo sapiens, UniProt Q14671 828-1176, C935L;R936F;Q939C)
Summary of the method: as §1

PUM1 PUF domain R2-AFS = PUM1 PUF domain R2-AFS (Homo sapiens, UniProt Q14671 828-1176, N899A;Y900F;Q903S)
Summary of the method: as §1

PUM1 PUF domain R2-LFG = PUM1 PUF domain R2-LFG (Homo sapiens, UniProt Q14671 828-1176, N899L;Y900F;Q903G)
Summary of the method: as §1

PUM1 PUF domain R6-CYQ = target: T2, PUM1 PUF domain R6-CYQ (Homo sapiens, UniProt Q14671 828-1176, N1043C)
T2 sequence: T1 sequence with G216C, H217Y, R220Q
Summary of the method: as §1

PUM1 PUF domain R5-RKN = PUM1 PUF domain R5-RKN (Homo sapiens, UniProt Q14671 828-1176, C1007R;R1008K;Q1011N)
Summary of the method: as §1

PUM1 PUF domain R5-KKE = PUM1 PUF domain R5-KKE (Homo sapiens, UniProt Q14671 828-1176, C1007K;R1008K;Q1011E)
Summary of the method: as §1

PUM1 PUF domain R7-RGS = PUM1 PUF domain R7-RGS (Homo sapiens, UniProt Q14671 828-1176, S1079R;N1080G;E1083S)
Summary of the method: as §1

PUM1 PUF domain R5-TNG = PUM1 PUF domain R5-TNG (Homo sapiens, UniProt Q14671 828-1176, C1007T;R1008N;Q1011G)
Summary of the method: as §1

PUM1 PUF domain R3-RQV = PUM1 PUF domain R3-RQV (Homo sapiens, UniProt Q14671 828-1176, C935R;R936Q;Q939V)
Summary of the method: as §1

PUM1 PUF domain R4-GNL = PUM1 PUF domain R4-GNL (Homo sapiens, UniProt Q14671 828-1176, N971G;H972N;Q975L)
Summary of the method: as §1

PUM1 PUF domain R4-PWK = PUM1 PUF domain R4-PWK (Homo sapiens, UniProt Q14671 828-1176, N971P;H972W;Q975K)
Summary of the method: as §1

GGCUAGAACUAGUGGAUCCCCCGGCGCCCGGCGGCUCGAGCCCGGGUAAGUGUAAAUAGUCUGCAUGCCGCCGGGCGCCAUGCCUGCAGGUCGACUCUAGAAAACAUG
binding signal (PUM1 PUF domain R3-TFP): 4.82 log2 enrichment (interaction score) | binding signal (PUM1 PUF domain R6-GHR): 3.81 log2 enrichment (interaction score) | binding signal (PUM1 PUF domain R8-RRK): 4.75 log2 enrichment (interaction score) | binding signal (PUM1 PUF domain R4-GPA): 3.16 log2 enrichment (interaction score) | binding signal (PUM1 PUF domain R4-PYG): 5.58 log2 enrichment (interaction score) | binding signal (PUM1 PUF domain R4-CMG): 3.4 log2 enrichment (interaction score) | binding signal (PUM1 PUF domain R4-SMC): 3.15 log2 enrichment (interaction score) | binding signal (PUM1 PUF domain R5-RFP): 2.31 log2 enrichment (interaction score) | binding signal (PUM1 PUF domain R8-PYG): 1.81 log2 enrichment (interaction score) | binding signal (PUM1 PUF domain R3-LFC): 1.84 log2 enrichment (interaction score)

GGCUAGAACUAGUGGAUCCCCCGGCGCCCGGCGGCUCGAGCCCGGGUAAGUGUAAAAAGUCUGCAUGCCGCCGGGCGCCAUGCCUGCAGGUCGACUCUAGAAAACAUG
binding signal (PUM1 PUF domain R2-AFS): 3.67 log2 enrichment (interaction score) | binding signal (PUM1 PUF domain R2-LFG): 3.76 log2 enrichment (interaction score)

GGCUAGAACUAGUGGAUCCCCCGGCGCCCGGCGGCUCGAGCCCGGGUAAGUGAAAAUAGUCUGCAUGCCGCCGGGCGCCAUGCCUGCAGGUCGACUCUAGAAAACAUG
binding signal (PUM1 PUF domain R6-CYQ): 6 log2 enrichment (interaction score)

GGCUAGAACUAGUGGAUCCCCCGGCGCCCGGCGGCUCGAGCCCGGGUAAGUGUCAAUAGUCUGCAUGCCGCCGGGCGCCAUGCCUGCAGGUCGACUCUAGAAAACAUG
binding signal (PUM1 PUF domain R5-RKN): 2.84 log2 enrichment (interaction score) | binding signal (PUM1 PUF domain R5-KKE): 5.07 log2 enrichment (interaction score) | binding signal (PUM1 PUF domain R5-RFP): 4.87 log2 enrichment (interaction score)

GGCUAGAACUAGUGGAUCCCCCGGCGCCCGGCGGCUCGAGCCCGGGUAAGUGUAAAGAGUCUGCAUGCCGCCGGGCGCCAUGCCUGCAGGUCGACUCUAGAAAACAUG
binding signal (PUM1 PUF domain R2-LFG): 0.94 log2 enrichment (interaction score)

GGCUAGAACUAGUGGAUCCCCCGGCGCCCGGCGGCUCGAGCCCGGGUAAGUCUAAAUAGUCUGCAUGCCGCCGGGCGCCAUGCCUGCAGGUCGACUCUAGAAAACAUG
binding signal (PUM1 PUF domain R7-RGS): 1.66 log2 enrichment (interaction score)

GGCUAGAACUAGUGGAUCCCCCGGCGCCCGGCGGCUCGAGCCCGGGUAAGUGUUAAUAGUCUGCAUGCCGCCGGGCGCCAUGCCUGCAGGUCGACUCUAGAAAACAUG
binding signal (PUM1 PUF domain R5-TNG): 3.75 log2 enrichment (interaction score)

GGCUAGAACUAGUGGAUCCCCCGGCGCCCGGCGGCUCGAGCCCGGGUAAGUGCAAAUAGUCUGCAUGCCGCCGGGCGCCAUGCCUGCAGGUCGACUCUAGAAAACAUG
binding signal (PUM1 PUF domain R6-GHR): 2.2 log2 enrichment (interaction score)

GGCUAGAACUAGUGGAUCCCCCGGCGCCCGGCGGCUCGAGCCCGGGUAAGUGUAAUUAGUCUGCAUGCCGCCGGGCGCCAUGCCUGCAGGUCGACUCUAGAAAACAUG
binding signal (PUM1 PUF domain R3-TFP): 3.79 log2 enrichment (interaction score) | binding signal (PUM1 PUF domain R3-RQV): 4.16 log2 enrichment (interaction score)

GGCUAGAACUAGUGGAUCCCCCGGCGCCCGGCGGCUCGAGCCCGGGUAAGUGUAAGUAGUCUGCAUGCCGCCGGGCGCCAUGCCUGCAGGUCGACUCUAGAAAACAUG
binding signal (PUM1 PUF domain R3-LFC): 5.61 log2 enrichment (interaction score)

GGCUAGAACUAGUGGAUCCCCCGGCGCCCGGCGGCUCGAGCCCGGGUAAGUGUAUAUAGUCUGCAUGCCGCCGGGCGCCAUGCCUGCAGGUCGACUCUAGAAAACAUG
binding signal (PUM1 PUF domain R4-GPA): 1.91 log2 enrichment (interaction score) | binding signal (PUM1 PUF domain R4-PYG): 7.83 log2 enrichment (interaction score) | binding signal (PUM1 PUF domain R4-SMC): 2.83 log2 enrichment (interaction score) | binding signal (PUM1 PUF domain R4-GNL): 3.47 log2 enrichment (interaction score) | binding signal (PUM1 PUF domain R4-PWK): 6.97 log2 enrichment (interaction score)

GGCUAGAACUAGUGGAUCCCCCGGCGCCCGGCGGCUCGAGCCCGGGUAAGCGUAAAUAGUCUGCAUGCCGCCGGGCGCCAUGCCUGCAGGUCGACUCUAGAAAACAUG
binding signal (PUM1 PUF domain R8-RRK): 5.29 log2 enrichment (interaction score) | binding signal (PUM1 PUF domain R8-PYG): 2.76 log2 enrichment (interaction score)

GGCUAGAACUAGUGGAUCCCCCGGCGCCCGGCGGCUCGAGCCCGGGUAAGUUUAAAUAGUCUGCAUGCCGCCGGGCGCCAUGCCUGCAGGUCGACUCUAGAAAACAUG
binding signal (PUM1 PUF domain R7-RGS): 3.37 log2 enrichment (interaction score)

GGCUAGAACUAGUGGAUCCCCCGGCGCCCGGCGGCUCGAGCCCGGGUAAGUGUACAUAGUCUGCAUGCCGCCGGGCGCCAUGCCUGCAGGUCGACUCUAGAAAACAUG
binding signal (PUM1 PUF domain R4-GPA): 2.05 log2 enrichment (interaction score) | binding signal (PUM1 PUF domain R4-PYG): 6.89 log2 enrichment (interaction score) | binding signal (PUM1 PUF domain R4-CMG): 2.47 log2 enrichment (interaction score) | binding signal (PUM1 PUF domain R4-GNL): 1.04 log2 enrichment (interaction score) | binding signal (PUM1 PUF domain R4-PWK): 6.55 log2 enrichment (interaction score)

Reference: PMC8384837, “Expanding the binding specificity for RNA recognition by a PUF domain”
